In PubChem BioAssay (NCI) one finds growth data, which are given here for eight compounds.

What all share (assay): NCI-60 one-dose screen, 48 h (100 = growth as untreated, 0 = no growth, -100 = all killed)
Holding throughout (settings): 10 µM unless noted

For experiment [1], the system named is SK-MEL-2 melanoma.
Experiment [2] concerns EKVX NSCLC.
Experiment [3] relates to SN12C renal.
Experiment [4] concerns UO-31 renal.
In experiment [5] the test system is TK-10 renal.
Experiment [6] concerns ACHN renal.
In experiment [7] the test system is CAKI-1 renal.
Experiment [8] deals with A498 renal.
Experiment [9] deals with CCRF-CEM leukemia.
In experiment [10] the test system is MOLT-4 leukemia.
Experiment [11] relates to SR leukemia.
Experiment [12] concerns RPMI-8226 leukemia.
The test system of experiment [13] is OVCAR-8 ovarian.
Experiment [14] relates to OVCAR-5 ovarian.
The test system of experiment [15] is OVCAR-4 ovarian.
Experiment [16] deals with SK-OV-3 ovarian.
Experiment [17] deals with IGROV1 ovarian.
Experiment [18] deals with OVCAR-3 ovarian.
Experiment [19] relates to HS 578T breast.
In experiment [20] the test system is NCI/ADR-RES ovarian.

The structures appear in SMILES notation. Compounds without any hit were thinned out: in the full panel of roughly 83,000, 20% have a hit.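 Note: values are percent growth. 100 is the growth of untreated cells, values between 100 and 0 indicate rising inhibition; between -100 and 0 indicates cell death.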 A number with no mark means an inactive call. Active and inactive are the calls of the source. Rule for the calls: active = growth percent below 10; inactive = the rest.

For the compound `Cc1onc(-c2c(F)cccc2Cl)c1-c1ncc(-c2ccc(Br)cc2)o1`, the growth in experiment [1] was 74.8%; in experiment [2], 46%; in experiment [3], 34%; in [4] it was -0.651% (active); in [5] it was 46.8%; in experiment [6] it was 32.8%. The growth in experiment [7] is 33.1%; in experiment [8] it was 86.4%; in [9], 39.5%; in [10], 16.9%; in [11], 13.7%; in experiment [12] it was 22.6%. The growth in experiment [13] was 38.3%; in [14], 70%; in experiment [15], 48%; in experiment [16], 66.1%; in experiment [17], 36.8%; in experiment [18] it was 43.6%. In addition, the growth in [19] was 66.6%; in experiment [20], 31.1%.
`CCC(C)c1c(N)n(S(=O)(=O)c2ccc(C)cc2)oc1=O` (stereo not given): the growth was 107% in [1]; 121% in [2]; 106% in experiment [3]; 89.5% in [4]; 101% in experiment [5]; 99.9% in [6]. In addition, the growth in experiment [7] was 96.5%; in experiment [8], 113%; in [9], 112%; in experiment [10], 109%; in experiment [11], 107%; in experiment [12] it was 100%. For the same compound, the growth in experiment [13] was 96.6%; in experiment [14], 99.1%; in [15] it was 109%; in experiment [16], 113%; in [17], 88.7%; in [18], 118%. Further, the results for the growth in experiment [19] and in experiment [20] were 130% and 120%, respectively.
For the compound `Clc1ccc(C(SCc2ccccc2)SCc2ccccc2)cc1`, the growth is 103% in [1]; 89.9% in experiment [2]; 104% in experiment [3]; 90% in experiment [4]; 104% in experiment [5]; 101% in experiment [6]. The growth in [7] is 85%; in experiment [8] it was 81.3%; in [9], 83.4%; in [10], 84.9%; in experiment [11] it was 81%; in [12], 83%. The growth in experiment [13] was 95.5%; in [14], 93.3%; in experiment [15], 89%; in [16], 94.9%; in experiment [17], 93.2%; in experiment [18], 90.1%. Also, the growth is 93.4% in [19] and 98.9% in experiment [20].
For `O=C1C=Cc2ccccc2/C1=C/c1[nH]c(=O)[nH]c1O`, the growth in experiment [1] was 22.9%; in experiment [2] it was 69.6%; in experiment [3] it was 60.6%; in experiment [4], 52.5%; in experiment [5], 65.2%; in experiment [6] it was 55.3%. The growth in experiment [7] was 68.7%; in [8] it was 32.7%; in experiment [9], 24.3%; in experiment [10], 43%; in experiment [11], 33%; in experiment [12], 87.3%. Besides, the growth in [13] was 45.4%; in [14], 86.7%; in experiment [15], 41%; in [16], 32.8%; in experiment [17], 33.2%; in [18], -32.3% (active). Besides, the growth was -6.84% (active) in experiment [19] and 67.8% in [20].
As for `Nc1cc2ccccc2c(O)c1O`, the growth in experiment [1] was 85.3%; in [2], 83.4%; in experiment [3], -22.3% (active); in [4] it was 55.2%; in experiment [5], 114%; in [6] it was 9.52% (active). Besides, the growth is 84.5% in experiment [7]; 97.2% in experiment [8]; 19.6% in [9]; -6.45% (active) in experiment [10]; 0.498% (active) in experiment [11]; 12.7% in experiment [12]. Besides, the growth in experiment [13] is -69.9% (active); in experiment [14] it was 76.1%; in experiment [15] it was -97.7% (active); in experiment [16], 79.3%; in experiment [17], 67.3%; in experiment [18], -39.9% (active). The growth in experiment [19] is 81.7%; in experiment [20] it was 55.3%.
Consider `O=Cc1c(O)c2ccccc2[nH]c1=O`, for which the growth is 106% in [1]; 113% in [2]; 92.3% in experiment [3]; 81.6% in experiment [4]; 106% in experiment [5]; 91.5% in experiment [6]. Moreover, the growth in [7] is 98.1%; in [8] it was 119%; in experiment [9], 108%; in experiment [10] it was 104%; in experiment [11], 114%; in [12] it was 109%. In addition, the growth is 95.1% in experiment [13]; 98.5% in experiment [14]; 106% in experiment [15]; 105% in experiment [16]; 104% in experiment [17]; 134% in experiment [18]. For the same compound, the values for the growth in [19] and in experiment [20] were 106% and 104%, respectively.
Regarding `COc1cccc(C(=O)NNC(=O)c2cccc3ccccc23)c1`, the growth is 107% in experiment [1]; 106% in [2]; 108% in [3]; 97% in experiment [4]; 120% in experiment [5]; 106% in [6]. Also, the growth in [7] was 102%; in experiment [8], 105%; in experiment [9], 104%; in [10], 98.8%; in [11], 113%; in [12], 105%. The growth is 105% in experiment [13]; 125% in experiment [14]; 109% in experiment [15]; 100% in experiment [16]; 131% in experiment [17]; 121% in [18]. Further, the results for the growth in [19] and in experiment [20] were 114% and 107%, respectively.
For the compound `c1ccc(-c2ccc3ccccc3c2)cc1`, the growth in [1] was 76.6%; in experiment [2], 103%; in experiment [3] it was 96.1%; in experiment [4], 85.2%; in [5], 97.7%; in [6], 88.9%. Also, the growth is 97.9% in [7]; 84% in [8]; 99.6% in experiment [9]; 80.8% in experiment [10]; 80.7% in [11]; 104% in [12]. In addition, the growth in [13] was 97.1%; in [14], 99.6%; in experiment [15] it was 108%; in experiment [16], 90.5%; in [17], 85.3%; in [18], 103%. Besides, the results for the growth in experiment [19] and in [20] were 84.5% and 105%, respectively.
